Usually AC50 stands for the concentration at which the activity in the assay is half-maximal.

Structures can show the parent of a compound that is named as a salt.

In this test the test system is thyroid hormone receptor (endogenous TRα and TRβ). Also on record: species or system GH3-TRE-Luc (rat pituitary); GH3-TRE-Luc luciferase reporter, antagonist mode against 1 nM T3, loss of signal, qHTS. The settings on record: read-out: Average AC50 (uM) GH3-TRE-Antag, antagonist mode, 1 nM T3, no GH3 cytotoxicity hit.
`CCCCOc1ccc(OCCCN2CCOCC2)cc1` [Pramoxine hydrochloride]: the concentration at half-maximal activity (AC50) was 12.8 µM.

Consider `Cc1c(COC(=O)[C@@H]2[C@H](/C=C(\Cl)C(F)(F)F)C2(C)C)cccc1-c1ccccc1` (racemic) [Bifenthrin], for which the AC50 turned out to be 17.5 µM.

As for `COCc1c(C(C)C)nc(C(C)C)c(/C=C/[C@@H](O)C[C@@H](O)CC(=O)O)c1-c1ccc(F)cc1` [Cerivastatin sodium], the half-maximal activity concentration (AC50) worked out at 13.7 µM.

Turning to `CC(C(=O)O)c1ccc(-c2ccccc2)c(F)c1` (centres unmarked) [Flurbiprofen], the concentration at half-maximal activity (AC50) is more than 20 µM.

Take `CCCCCCCCCCCC(=O)OCC(O)CO` (centres unmarked) [1-Monolaurin]: the AC50 stood at 47.2 µM.

As to `CCCCCc1ccco1` [2-Pentylfuran], the AC50 came out at 61.2 µM.

For `C=CC(=O)OCCOC(=O)CCC(=O)O` [4-[2-(Acryloyloxy)ethoxy]-4-oxobutanoic acid], the AC50 came out at 73 µM.

For `OC[C@H](Cc1cccc(O)c1)[C@H](CO)Cc1cccc(O)c1` [(-)-Enterodiol], the AC50 is more than 90 µM.

As for `CN(C)c1ccc(SC#N)cc1` [4-(Dimethylamino)phenylthiocyanate], the AC50 was 59.1 µM.

As to `COc1ccc(-c2cc(=S)ss2)cc1` [Anethole trithione], the AC50 was more than 50 µM.

With `O=C(/C=C/c1ccc([N+](=O)[O-])cc1)c1ccccc1` [4-Nitrochalcone], the AC50 was found to be 49.3 µM.

As for `Cc1cc(O)c2c(c1)C(=O)c1cccc(O)c1C2=O` [Chrysophanic acid], the AC50 stood at 40.7 µM.

With `CC(C)=CCC/C(C)=C/CC/C(C)=C/CC/C(C)=C/CC1=C(C)C(=O)c2ccccc2C1=O` [Menatetrenone], the concentration at half-maximal activity (AC50) is 24.9 µM.

As for `c1ccc2c(c1)CCc1ccccc1N2` [10,11-Dihydro-5H-dibenz[b,f]azepine], the half-maximal activity concentration (AC50) was found to be 40.6 µM.

Values taken from PMC6792352, “Limited Chemical Structural Diversity Found to Modulate Thyroid Hormone Receptor in the Tox21 Chemical Library” (Environmental Health Perspectives, 2019).
